SMILES strings stand for the structures. A number with no mark means an inactive call. The source made the active and inactive calls. Calls follow the shape of the full dose curve.
% is scaled to controls: 0 for no effect and ±100 for the full control effect; potency is read from the fitted curve at half-maximal effect.

Chain of Estrogen receptor (Homo sapiens) (P03372 whole entry, looked up): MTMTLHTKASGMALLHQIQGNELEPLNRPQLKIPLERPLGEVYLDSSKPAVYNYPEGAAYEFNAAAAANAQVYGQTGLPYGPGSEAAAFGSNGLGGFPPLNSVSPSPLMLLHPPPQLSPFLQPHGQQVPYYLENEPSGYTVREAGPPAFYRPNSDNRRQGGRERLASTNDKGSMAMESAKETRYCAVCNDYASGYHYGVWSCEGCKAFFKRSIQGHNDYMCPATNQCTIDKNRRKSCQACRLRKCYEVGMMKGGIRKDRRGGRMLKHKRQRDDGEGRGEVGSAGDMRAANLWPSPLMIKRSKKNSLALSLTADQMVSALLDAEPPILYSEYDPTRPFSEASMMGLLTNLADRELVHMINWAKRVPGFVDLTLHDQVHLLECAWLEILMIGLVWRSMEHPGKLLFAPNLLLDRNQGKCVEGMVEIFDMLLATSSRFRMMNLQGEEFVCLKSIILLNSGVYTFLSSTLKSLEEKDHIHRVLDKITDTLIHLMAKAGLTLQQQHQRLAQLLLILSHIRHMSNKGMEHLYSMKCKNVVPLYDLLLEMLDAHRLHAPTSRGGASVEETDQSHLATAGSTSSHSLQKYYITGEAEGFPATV

This assay addresses Estrogen receptor (Homo sapiens) (UniProt P03372). In words: qHTS assay to identify small molecule agonists of the estrogen receptor alpha (ER-alpha) signaling pathway in the presence of an antagonist (AID 1259383). Also: nearly all actives have a fitted effect of over 15% in size. As to activation: top concentration of the series differs between compounds. The settings on record: VM7Luc4E2 cells, ERE-luciferase, +ICI-182,780, 22 h; series mostly up to 92.4 µM; activation: at the top concentration. From the text: National Center for Advancing Translational Sciences [NCATS] NIH Chemical Genomics Center [NCGC] U.S. Environmental Protection Agency [EPA] National Institutes of Environmental Health Sciences [NIEHS] National Toxicology Program [NTP] Assay overview: Estrogen receptor (ER), a member of nuclear hormone receptor plays an important role in development, metabolic homeostasis and reproduction. Two subtypes of ER, ER-alpha and ER-beta, have similar expression patterns with some uniqueness in both types. Endocrine disrupting chemicals (EDCs) and their interactions with steroid hormone receptors like ER causes disruption of normal endocrine function. Therefore, it is important to understand the effect of environmental chemicals in ER signaling pathway. For identifying ER agonists, VM7Luc4E2 cell line has been used in the current assay. VM7Luc4E2 cell line (provided by Denison MS, University of California) endogenously expresses full-length ER-alpha and is stably transfected with a plasmid containing four estrogen responsive elements (ERE) upstream of a luciferase reporter gene. This current screening for measuring luciferase reporter gene activity using VM7Luc4E2 cells against Tox21 10K library collection is a confirmation study on agonist mode screening in presence of ER-antagonist (ICI-182,780) at 10.0nM final concentration.
Assay Protocol Summary: VM7Luc4E2 cells were cultured in phenol red free assay medium containing 10% charcoal stripped FBS for 5 days prior to the assay. The cells were dispensed at 4,000 cells in 4uL of assay medium per well into white wall/solid-bottom 1536-well plates (Corning Life Sciences, Corning, NY) using a Multidrop Combi (Thermo Fisher Scientific Inc., Waltham, MA) dispenser. After the assay plates were incubated at 37C and 5% CO2 for 24hr, 1uL of 10.0nM (final concentration) ICI-182,780 or assay buffer was added using two separate tips of Flying Reagent Dispenser (FRD, Aurora Discovery, San Diego, CA). Then 23nL of compounds dissolved in DMSO at 15 concentrations and positive controls or DMSO only was transferred to the assay plates by a Pintool station (Wako, San Diego, CA). The assay plates were incubated at 37C and 5% CO2 for 22hr. For luciferase read, 4uL/well ONE-Glo reagent (Promega Corporation, Madison, WI) was added to each well using FRD and after 30min incubation at room temperature, luminescence signal was measured on ViewLux plate reader (PerkinElmer, Shelton, CT).
(Quantitative high-throughput screening tests each substance at several concentrations.)
On to `O=C(Cl)c1ccc([N+](=O)[O-])cc1`, for which the “activation” value was -0.822%. For the compound `C=CC[N+]1([C@H]2C[C@H]3[C@@H]4CC[C@H]5C[C@H](OC(C)=O)[C@@H](N6CCCCC6)C[C@]5(C)[C@H]4CC[C@]3(C)[C@H]2OC(=O)CC)CCCCC1`, the “activation” value is -0.849% [at 42.5 µM]. As for `CC(C)CCCC(C)CCO` (stereo not given), the “activation” value is -1.57%. Take `CC(=O)/C=C/C1C(C)=CCCC1(C)C` (stereo not given): the “activation” value is -0.827%.

Take `CC(=O)O[C@H]1C[C@@H]2CC[C@@H]3[C@H](CC[C@@]4(C)[C@H]3C[C@H]([N+]3(C)CCCCC3)[C@@H]4OC(C)=O)[C@@]2(C)C[C@@H]1N1CCCCC1`: the “activation” value was -0.0495% [at 42.5 µM]. On the same count and under the same terms, the result for `CCOC(=S)SSC(=S)OCC` reads 0.82%; that for `FC(F)(F)C(F)(F)C(F)(F)C(F)(F)C(F)(F)C(F)(F)CCI`, 0.155% [at 42.5 µM]. In the case of `O=C(Nc1ccccc1)OCC(CN1CCCCC1)OC(=O)Nc1ccccc1` (stereo not given), the “activation” value is -0.352% [at 42.5 µM]. Take `O=C(O)c1cn(C2CC2)c2cc(Cl)c(F)cc2c1=O`: the “activation” value is 0.763% [at 42.5 µM]. On to `CC(C)CC=O`, for which the “activation” value was -0.0597%. In the case of `CNCC[C@@H](Oc1ccccc1C)c1ccccc1`, the “activation” value is -1.71% [at 42.5 µM]. Consider `Nc1nc(N)c2nc(CNc3ccc(C(=O)N[C@@H](CCC(=O)O)C(=O)O)cc3)cnc2n1`, for which the “activation” value is -1.92%.

Consider `CCN(CC)CCc1nc(-c2ccccc2)no1`, for which the “activation” value was 1.61% [at 42.5 µM].

In the case of `C1=Cc2ccccc2C1`, the “activation” value was 0.0222%. Turning to `CCOc1ccc2[nH]cc(C(=O)NCc3ccccc3)c(=O)c2n1`, the “activation” value is 1.39%. The same measure, in the same setting: under `CC[C@@H]1C[C@H](N(Cc2cc(C(F)(F)F)cc(C(F)(F)F)c2)C(C)=O)c2cc(C(F)(F)F)ccc2N1C(=O)OC(C)C` stands 0.149%. Turning to `CC(C)(C)c1ccc(S)cc1`, the “activation” value is 0.022%. Turning to `CC(=O)NCCCS(=O)(=O)O`, the “activation” value is -1.35% [at 42.5 µM]. Regarding `CCCCOC(=O)/C=C\C(=O)OCCCC`, the “activation” value was -0.134%. As to `Cc1ccc(C(C)c2ccc(C)c(C)c2)cc1C`, the “activation” value was -0.893%. As to `CC(=O)OCCc1ccccc1`, the “activation” value was 0.85%. In the case of `CC/C(=C\C(=N/O)C(N)=O)C(C)[N+](=O)[O-]` (stereo not given), the “activation” value was -1.3%. Take `Cc1cc(O)ccc1N`: the “activation” value was 0.279%. With `N#CCc1cccc(C(F)(F)F)c1`, the “activation” value was -1.48%. In the case of `Cc1ccc(C(=O)C(C)CN2CCCCC2)cc1` (stereo not given), the “activation” value is -1.39% [at 42.5 µM]. Regarding `CCCCCCc1ccc(N)cc1`, the “activation” value is 6.65%. On the same count and under the same terms, the result for `COC(Cc1ccccc1)OC` reads -0.849%. Take `CC[C@H](C)[C@@H](C(=O)O)n1sc2ccccc2c1=O`: the “activation” value is 0.192%. For the compound `CC(C)(Oc1ccc(Cl)cc1)C(=O)OCCCOC(=O)C(C)(C)Oc1ccc(Cl)cc1`, the “activation” value is 0.207% [at 42.5 µM].

On to `Cc1occc1S`, for which the “activation” value is -0.116%. With `OC(CCN1CCCCC1)(c1ccccc1)C1CCCCC1` (stereo not given), the “activation” value is -1.66% [at 42.5 µM].

As to `CCCCCCCCC(CO)CCCCCC` (stereo not given), the “activation” value was -0.0299%. Regarding `CCCCCOC(=O)c1ccc(O)cc1`, the Potency is 31 µM (active). As to `CCOC(=O)CC(=O)c1cc(F)c(Cl)nc1Cl`, the “activation” value is 2.23%. As to `CC(C)(C)c1ccc(OCC2CO2)cc1` (stereo not given), the “activation” value was 7.26%. For the compound `CN(c1nccc(=O)[nH]1)C1CCN(c2nc3ccccc3n2Cc2ccc(F)cc2)CC1`, the “activation” value is -0.55% [at 42.5 µM]. On to `CCCCCc1ccc(N)cc1`, for which the “activation” value is 6.26%.

As for `CC(=O)CC(=O)c1ccccc1`, the “activation” value was 6.13%.

As for `CN1CCN(C2=Nc3cc(Cl)ccc3Nc3ccccc32)CC1`, the “activation” value was -0.217% [at 42.5 µM].

Consider `O=C(c1ccc(O)cc1)c1ccc(O)cc1`, for which the Potency was 21.7 µM (active).

The record behind these values is PubChem BioAssay (Tox21).
